Shn3 3UTR inh: reduction of Shn3 3'UTR firefly luciferase signal, primary screen, Schnurri-3 inhibitor project, cell-based, Clone20 osteoblasts, set 2; Clone20 osteoblast Shn3 3'UTR firefly luciferase, 24 h; inhibition, % at 12.5 µM; 360,000 compounds, 0.52% hits;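 active = mean inhibition of at least 75% with every replicate also reaching 75%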
LMP1 NFkB inh: EBV LMP1-driven NF-kappaB luciferase reporter inhibitors, primary screen, cell-based, luminescence, single point; inhibition, % at 12.5 µM; 350,000 compounds, 0.69% hits; LMP1-induced NF-kappaB luciferase reporter cells; in the data active = inhibition above about 41%
TRPM1 prom inh: inhibitors of MITF-dependent TRPM1 promoter reporter, primary screen, cell-based, SK-MEL-5, single point, luciferase. SK-MEL-5 TRPM1 promoter luciferase, 24 h. inhibition, % at 12.5 µM. 330,000 compounds, 0.83% hits. AID 488899, 2010;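 active = mean inhibition across replicates of 60% or more, whatever share of single replicates reaches that level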
HIF-2a inh: HIF-2a reporter inhibitors, primary screen, luminescence, 786-0 RCC cells. 786-0 RCC cells HIF-2a reporter, luciferase luminescence, overnight. inhibition, % at 18.8 µM. 360,000 compounds, 0.72% hits;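 active = inhibition of the luminescence signal of 40% or more relative to plate controls, in a single-dose primary screen at 18.75 µM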
TROY NFkB inh: inhibitors of TROY-driven NF-kB signaling, primary screen, Q293 LMP1-TROYcd cells, NF-kB luciferase, uHTS; 360,000 compounds, 0.98% hits; Q293 LMP1-TROYcd NF-kB luciferase reporter, 4 h; inhibition, % at 10 µM;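 active = compounds whose plate-normalised and pattern-corrected inhibition of the luciferase reporter signal at the single screening dose is 50% or more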
TWEAK-Fn14 inh: inhibitors of TWEAK-Fn14 signaling, primary screen, luciferase reporter cells, uHTS. TWEAK-stimulated Fn14 reporter cells, luciferase luminescence, 8 h. inhibition, % at 10 µM. 360,000 compounds, 2% hits. AID 1159606, 2016; in the data active = inhibition above about 50%
Of the large screens only hits and unclear results are named; the others gave an inactive call; ! = not confirmed by another sample. Sampled rows, rich in hits. Any-hit rate of the full collection: about 3.4%.

NS(=O)(=O)c1ccc(Cl)cc1[N+](=O)[O-]	none
CCN1c2ccccc2N(C)C1(C)c1ccccc1 (stereo unspecified)	Shn3 3UTR inh 89
CCNc1nc(NCC)nc(Oc2ccc(C(=O)OC)cc2)n1	none
CCC(=O)NC1=C(Nc2ccc(N)cc2)C(=O)c2ccccc2C1=O	TWEAK-Fn14 inh 52
CSCC(CO)NS(=O)(=O)c1ccc(C)cc1 (stereo unspecified)	TROY NFkB inh 57
CC(=O)c1ccc(Nc2nc(-c3sc(C)nc3C)cs2)cc1	TWEAK-Fn14 inh 56.0 (no result: TRPM1 prom inh)
CCC(C)NS(=O)(=O)c1ccc(S(=O)(=O)N(CCc2ccc(OC)c(OC)c2)Cc2cccs2)cc1 (stereo unspecified)	TWEAK-Fn14 inh 55.5
CCOc1ccc(CCN2C(=S)N([C@@H](CC(C)C)CN3CCCC3CN3C(=S)NC[C@@H]3Cc3ccc(O)cc3)C[C@@H]2Cc2ccc(O)cc2)cc1 (stereo partly specified)	Shn3 3UTR inh 86
O=C1c2ccccc2C(Nc2ccc(Cl)cc2)N1CCN1CCOCC1 (stereo unspecified)	LMP1 NFkB inh 82.9
O=C(N/N=C\c1ccc([N+](=O)[O-])o1)c1cncc(Br)c1	none
CCn1c(C)nc2cc(C(=O)NNC(=O)c3ccc(Cl)nc3)ccc21	none
CC(C)n1cc(/C=C/c2cc[n+](C)cc2)c2ccccc21	TRPM1 prom inh 63.3
CCCN1CN(CCc2ccccc2)CNC1=S	TWEAK-Fn14 inh 103.7
CCOP(=O)(Nc1cccc2oc(=O)c3ccccc3c12)OCC	none
O=C(NCC1CCCO1)C1CC1(c1ccccc1)c1ccccc1 (stereo unspecified)	none
Cc1oc2c(c1C(=O)c1ccccc1)C(=O)C(=O)c1ccccc1-2	LMP1 NFkB inh 94, HIF-2a inh 88
O=C(OC1CCOC1=O)c1ccccc1C(=O)c1ccc(Cl)c([N+](=O)[O-])c1 (stereo unspecified)	TWEAK-Fn14 inh 66
COc1ccc(/C=N/NC(=O)c2nc(-c3ccccc3)cc(-c3ccccc3)n2)cc1	none
CC(C)Oc1ccc(C(=O)NC2CCCCC2)cc1	none
Nc1c(-c2ccc3c(c2)OCCO3)oc2ccccc2c1=O	TWEAK-Fn14 inh 55
Cc1ccnc(Nc2nc(-c3sc(C)nc3C)cs2)c1	TWEAK-Fn14 inh 84.4
N#CC1=C2N=C(N)c3ccccc3N2C2=C(C(=O)CCC2)C1c1ccc(F)cc1 (stereo unspecified)	none (no result: Shn3 3UTR inh)
O=C(Nc1ccc(F)cc1F)N1CCCN(c2ccc([N+](=O)[O-])cn2)CC1	none
CCCCCCCCCCCCCCCC[n+]1cccc(C(=O)N(CC)CC)c1	HIF-2a inh 45.9, TROY NFkB inh 57.0!
NNc1ccc([N+](=O)[O-])c2[nH][nH]c(=O)c12	none (no result: TRPM1 prom inh)
COc1cc(OC)cc(C(=O)NNC(=O)CNC(=O)c2cccs2)c1	none
COC(=O)c1ccc(NC(=O)CN2CCC(NC(=O)c3ccccc3F)CC2)cc1	none (no result: TRPM1 prom inh)
COc1cccc(NC(=S)NC(=O)/C=C/c2ccc(F)cc2)c1	none
COc1cccc(-c2cc(C(=O)Nc3cccnc3)no2)c1	TWEAK-Fn14 inh 68.6
COc1cc(-c2cnc3c(NC(C)=O)cc(-c4ccc(N5CCN(C)CC5)cc4)cn23)cc(OC)c1OC	TROY NFkB inh 62.7, TWEAK-Fn14 inh 54.3 (no result: LMP1 NFkB inh, TRPM1 prom inh)
O=c1[nH]c(=O)n(-c2ccc(F)cc2)c2c1C(C(F)(F)F)(C(F)(F)F)N=C(c1ccc(F)cc1)N2	TWEAK-Fn14 inh 64.6

Screening results (PubChem BioAssay)
